# Laboratory results taken from publication PMC7862700, “An all-to-all approach to the identification of sequence-specific readers for epigenetic DNA modifications on cytosine”.
# Target: T1, SPIC (Homo sapiens, UniProt Q8N5J4 1-248)
# T1 sequence: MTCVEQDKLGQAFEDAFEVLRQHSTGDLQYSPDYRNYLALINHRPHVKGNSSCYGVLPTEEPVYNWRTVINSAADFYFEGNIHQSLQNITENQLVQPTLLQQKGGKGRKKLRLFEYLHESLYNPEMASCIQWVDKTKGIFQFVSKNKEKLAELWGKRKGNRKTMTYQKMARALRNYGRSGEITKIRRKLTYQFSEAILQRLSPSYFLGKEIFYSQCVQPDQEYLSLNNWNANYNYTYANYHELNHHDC
# Experiment: DAPPL (digital affinity profiling via proximity ligation, sequencing); 10 mM Tris-HCl pH 7.5, 50 mM NaCl, 1 mM DTT, 4% glycerol, room temperature, 30 min; GST-TFs on glutathione beads, 16-mer random dsDNA library, 0.1% formaldehyde crosslink after washing; high values mean tight binding
# Details: protein: recombinant; tags: N-terminal GST; dsDNA, one strand shown
# Outline: (§1)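 Pools of DNA-barcoded human transcription factors, expressed in yeast as GST fusions on glutathione beads and combined with a tag-only sample, were incubated with 200 nmole of a 16-mer random double-stranded DNA library. Incubation took 30 min at room temperature in Tris/NaCl/DTT/glycerol buffer and was followed by washing, 0.1% formaldehyde crosslinking, proximity ligation (BsaI/T4 ligase, 1 h, 37 °C), PCR amplification and sequencing on an Illumina NextSeq500. Binding signal is the ratio of a hexamer's read frequency for a factor to its frequency for the tag-only sample.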
row,Sequence,binding signal
1,GATGAA,"1.11 fold enrichment (6-mer frequency, TF over GST control)"
2,TGCGTA,"1.11 fold enrichment (6-mer frequency, TF over GST control)"
3,TGGGTT,"1.07 fold enrichment (6-mer frequency, TF over GST control)"
4,CTTGTT,"1.25 fold enrichment (6-mer frequency, TF over GST control)"
5,TCGACG,"1.07 fold enrichment (6-mer frequency, TF over GST control)"
6,TATCTG,"1.17 fold enrichment (6-mer frequency, TF over GST control)"
7,TCGTAC,"1.09 fold enrichment (6-mer frequency, TF over GST control)"
8,GAAAAC,"1.21 fold enrichment (6-mer frequency, TF over GST control)"
9,ACTCGC,"1.2 fold enrichment (6-mer frequency, TF over GST control)"
10,GGATCC,"1.13 fold enrichment (6-mer frequency, TF over GST control)"
11,GCTCGT,"1.14 fold enrichment (6-mer frequency, TF over GST control)"
12,CCTGGG,"1.05 fold enrichment (6-mer frequency, TF over GST control)"
13,AAAGGT,"1.09 fold enrichment (6-mer frequency, TF over GST control)"
14,CTCGGT,"1.06 fold enrichment (6-mer frequency, TF over GST control)"
15,TCTGTA,"1.39 fold enrichment (6-mer frequency, TF over GST control)"
16,AAGCAC,"1.09 fold enrichment (6-mer frequency, TF over GST control)"
17,CACGCG,"1.29 fold enrichment (6-mer frequency, TF over GST control)"
18,CGCTAG,"1.03 fold enrichment (6-mer frequency, TF over GST control)"
19,ACACGA,"1.11 fold enrichment (6-mer frequency, TF over GST control)"
20,TGCGTT,"1.13 fold enrichment (6-mer frequency, TF over GST control)"

row,Sequence,binding signal
1,CACTGG,"1.24 fold enrichment (6-mer frequency, TF over GST control)"
2,TAAGCC,"1.15 fold enrichment (6-mer frequency, TF over GST control)"
3,TGGTAG,"1.08 fold enrichment (6-mer frequency, TF over GST control)"
4,ACCGTC,"1.2 fold enrichment (6-mer frequency, TF over GST control)"
5,GCACGA,"1.18 fold enrichment (6-mer frequency, TF over GST control)"
6,CCACAA,"1.09 fold enrichment (6-mer frequency, TF over GST control)"
7,GAAAAA,"1.15 fold enrichment (6-mer frequency, TF over GST control)"
8,AAGCAA,"1.03 fold enrichment (6-mer frequency, TF over GST control)"
9,ATCATA,"1.04 fold enrichment (6-mer frequency, TF over GST control)"
10,CATGAA,"1.16 fold enrichment (6-mer frequency, TF over GST control)"
11,CTCCAT,"1.12 fold enrichment (6-mer frequency, TF over GST control)"
12,TCCACG,"1.15 fold enrichment (6-mer frequency, TF over GST control)"
13,ATGCTG,"1.14 fold enrichment (6-mer frequency, TF over GST control)"
14,CTGGGT,"1.17 fold enrichment (6-mer frequency, TF over GST control)"
15,TTACGA,"1.02 fold enrichment (6-mer frequency, TF over GST control)"
16,TCCACC,"1.03 fold enrichment (6-mer frequency, TF over GST control)"
17,TGCCGA,"1.37 fold enrichment (6-mer frequency, TF over GST control)"
18,ACTCGA,"1.51 fold enrichment (6-mer frequency, TF over GST control)"
19,TGAAAA,"1.11 fold enrichment (6-mer frequency, TF over GST control)"
20,AACAGC,"1.05 fold enrichment (6-mer frequency, TF over GST control)"

# Target: ELF4 (Homo sapiens, UniProt Q99607 1-663)
# Sequence (Q99607 whole entry): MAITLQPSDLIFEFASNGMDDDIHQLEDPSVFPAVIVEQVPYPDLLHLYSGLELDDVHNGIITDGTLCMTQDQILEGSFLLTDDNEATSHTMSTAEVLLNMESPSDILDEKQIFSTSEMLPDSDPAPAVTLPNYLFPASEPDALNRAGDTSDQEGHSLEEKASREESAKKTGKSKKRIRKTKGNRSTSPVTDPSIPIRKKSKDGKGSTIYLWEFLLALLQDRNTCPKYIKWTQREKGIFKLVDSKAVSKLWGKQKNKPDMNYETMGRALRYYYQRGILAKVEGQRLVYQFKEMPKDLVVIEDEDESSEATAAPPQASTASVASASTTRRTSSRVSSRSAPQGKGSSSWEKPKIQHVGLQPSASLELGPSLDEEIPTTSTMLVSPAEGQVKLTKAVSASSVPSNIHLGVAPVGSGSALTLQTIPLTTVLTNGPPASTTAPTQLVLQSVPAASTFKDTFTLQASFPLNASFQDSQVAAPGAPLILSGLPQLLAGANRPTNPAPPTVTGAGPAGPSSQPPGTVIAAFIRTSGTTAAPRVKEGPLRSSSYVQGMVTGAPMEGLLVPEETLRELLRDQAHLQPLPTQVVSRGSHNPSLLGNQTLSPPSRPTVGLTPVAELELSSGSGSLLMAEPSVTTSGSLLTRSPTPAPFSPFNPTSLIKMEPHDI
# Experiment: as above
# Details: protein: recombinant; tags: N-terminal GST; dsDNA, one strand shown
# Outline: as §1
row,Sequence,binding signal
1,GATGAA,"1.2 fold enrichment (6-mer frequency, TF over GST control)"
2,TGCGTA,"1.08 fold enrichment (6-mer frequency, TF over GST control)"
3,TGGGTT,"1.09 fold enrichment (6-mer frequency, TF over GST control)"
4,CTTGTT,"1.22 fold enrichment (6-mer frequency, TF over GST control)"
5,TCGACG,"1.08 fold enrichment (6-mer frequency, TF over GST control)"
6,TATCTG,"1.14 fold enrichment (6-mer frequency, TF over GST control)"
7,TCGTAC,"1.14 fold enrichment (6-mer frequency, TF over GST control)"
8,GAAAAC,"1.12 fold enrichment (6-mer frequency, TF over GST control)"
9,ACTCGC,"1.1 fold enrichment (6-mer frequency, TF over GST control)"
10,GGATCC,"1.13 fold enrichment (6-mer frequency, TF over GST control)"
11,GCTCGT,"1.24 fold enrichment (6-mer frequency, TF over GST control)"
12,CCTGGG,"1.09 fold enrichment (6-mer frequency, TF over GST control)"
13,AAAGGT,"1.02 fold enrichment (6-mer frequency, TF over GST control)"
14,CTCGGT,"1.09 fold enrichment (6-mer frequency, TF over GST control)"
15,TCTGTA,"1.18 fold enrichment (6-mer frequency, TF over GST control)"
16,AAGCAC,"1.2 fold enrichment (6-mer frequency, TF over GST control)"
17,CACGCG,"1.2 fold enrichment (6-mer frequency, TF over GST control)"
18,CGCTAG,"1.11 fold enrichment (6-mer frequency, TF over GST control)"
19,ACACGA,"1.2 fold enrichment (6-mer frequency, TF over GST control)"
20,TGCGTT,"1.05 fold enrichment (6-mer frequency, TF over GST control)"

row,Sequence,binding signal
1,CACTGG,"1.04 fold enrichment (6-mer frequency, TF over GST control)"
2,TAAGCC,"1.19 fold enrichment (6-mer frequency, TF over GST control)"
3,TGGTAG,"1.11 fold enrichment (6-mer frequency, TF over GST control)"
4,ACCGTC,"1.17 fold enrichment (6-mer frequency, TF over GST control)"
5,GCACGA,"1.1 fold enrichment (6-mer frequency, TF over GST control)"
6,CCACAA,"1.17 fold enrichment (6-mer frequency, TF over GST control)"
7,GAAAAA,"1.17 fold enrichment (6-mer frequency, TF over GST control)"
8,AAGCAA,"1.06 fold enrichment (6-mer frequency, TF over GST control)"
9,ATCATA,"1.08 fold enrichment (6-mer frequency, TF over GST control)"
10,CATGAA,"1.1 fold enrichment (6-mer frequency, TF over GST control)"
11,CTCCAT,"1.28 fold enrichment (6-mer frequency, TF over GST control)"
12,TCCACG,"1.13 fold enrichment (6-mer frequency, TF over GST control)"
13,ATGCTG,"1.06 fold enrichment (6-mer frequency, TF over GST control)"
14,CTGGGT,"1.13 fold enrichment (6-mer frequency, TF over GST control)"
15,TTACGA,"1.16 fold enrichment (6-mer frequency, TF over GST control)"
16,TCCACC,"1.19 fold enrichment (6-mer frequency, TF over GST control)"
17,TGCCGA,"1.19 fold enrichment (6-mer frequency, TF over GST control)"
18,ACTCGA,"1.31 fold enrichment (6-mer frequency, TF over GST control)"
19,TGAAAA,"1.11 fold enrichment (6-mer frequency, TF over GST control)"
20,AACAGC,"1.15 fold enrichment (6-mer frequency, TF over GST control)"

# Target: T2, ELK4 (Homo sapiens, UniProt P28324-2 1-405)
# T2 sequence: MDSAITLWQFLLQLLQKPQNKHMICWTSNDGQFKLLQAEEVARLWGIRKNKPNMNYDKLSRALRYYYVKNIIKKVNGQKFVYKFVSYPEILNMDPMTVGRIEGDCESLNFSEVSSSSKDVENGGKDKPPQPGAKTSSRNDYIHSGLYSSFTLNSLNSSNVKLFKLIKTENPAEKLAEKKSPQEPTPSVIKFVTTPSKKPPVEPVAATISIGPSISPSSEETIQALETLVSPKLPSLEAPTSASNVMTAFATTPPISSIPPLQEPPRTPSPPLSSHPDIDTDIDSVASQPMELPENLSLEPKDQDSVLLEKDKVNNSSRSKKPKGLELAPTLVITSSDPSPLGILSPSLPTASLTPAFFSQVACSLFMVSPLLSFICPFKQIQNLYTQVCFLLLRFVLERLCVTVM
# Experiment: as above
# Details: protein: recombinant; tags: N-terminal GST; dsDNA, one strand shown
# Outline: as §1
row,Sequence,binding signal
1,GATGAA,"1.21 fold enrichment (6-mer frequency, TF over GST control)"
2,TGCGTA,"1.27 fold enrichment (6-mer frequency, TF over GST control)"
3,TGGGTT,"1.03 fold enrichment (6-mer frequency, TF over GST control)"
4,CTTGTT,"1.17 fold enrichment (6-mer frequency, TF over GST control)"
5,TCGACG,"1.08 fold enrichment (6-mer frequency, TF over GST control)"
6,TATCTG,"1.25 fold enrichment (6-mer frequency, TF over GST control)"
7,TCGTAC,"1.03 fold enrichment (6-mer frequency, TF over GST control)"
8,GAAAAC,"1.16 fold enrichment (6-mer frequency, TF over GST control)"
9,ACTCGC,"1.14 fold enrichment (6-mer frequency, TF over GST control)"
10,GGATCC,"1.05 fold enrichment (6-mer frequency, TF over GST control)"
11,GCTCGT,"1.11 fold enrichment (6-mer frequency, TF over GST control)"
12,CCTGGG,"1.08 fold enrichment (6-mer frequency, TF over GST control)"
13,AAAGGT,"1.05 fold enrichment (6-mer frequency, TF over GST control)"
14,CTCGGT,"1.12 fold enrichment (6-mer frequency, TF over GST control)"
15,TCTGTA,"1.3 fold enrichment (6-mer frequency, TF over GST control)"
16,AAGCAC,"1.12 fold enrichment (6-mer frequency, TF over GST control)"
17,CACGCG,"1.24 fold enrichment (6-mer frequency, TF over GST control)"
18,CGCTAG,"1.09 fold enrichment (6-mer frequency, TF over GST control)"
19,ACACGA,"1.16 fold enrichment (6-mer frequency, TF over GST control)"
20,TGCGTT,"1.19 fold enrichment (6-mer frequency, TF over GST control)"
